Hit rate of the full screen: of about 5,500 compounds, about 2,000 (36%) were called active. About 18% were inconclusive and are not listed. No stated cut-off is given here; in the data, active means normalized growth mostly below about 0.91 (no sharp cut-off); inconclusive means no clear call, values can overlap the other calls; inactive means mostly above about 0.92. The list shows a part of the results.
Experiment: chemical genetic growth profiling, strain panel (AID 1159580);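 further: tested at 20 µM; growth read once vehicle control cultures reached saturation at 30 °C; 1 = growth at the plate median or of vehicle wells; lower values mean less growth of the strain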
Details: growth OD
[1] = S. cerevisiae deletion strains, locus YDL101C, strain DUN1, active compounds read low
[2] = S. cerevisiae deletion strains, locus YAL013W, strain DEP1, active compounds read low
[3] = S. cerevisiae deletion strains, locus YBR229C, strain ROT2, active compounds read low
[4] = S. cerevisiae deletion strains, locus YDL134C, strain PPH21, active compounds read low
[5] = S. cerevisiae deletion strains, locus YDR150W, strain NUM1, active compounds read low
[6] = S. cerevisiae deletion strains, locus YEL061C, strain CIN8, active compounds read low
[7] = S. cerevisiae deletion strains, locus YGR078C, strain PAC10, active compounds read low
[8] = S. cerevisiae deletion strains, locus YHR030C, strain SLT2, active compounds read low
[9] = S. cerevisiae deletion strains, locus YHR087W, strain rtc3, active compounds read low
[10] = S. cerevisiae deletion strains, locus YJR043C, strain POL32, active compounds read low
[11] = S. cerevisiae deletion strains, locus YJR075W, strain HOC1, active compounds read low
[12] = S. cerevisiae deletion strains, locus YLR039C, strain RIC1, active compounds read low
[13] = S. cerevisiae deletion strains, locus YLR058C, strain SHM2 (second series), active compounds read low
[14] = S. cerevisiae deletion strains, locus YLR085C, strain ARP6, active compounds read low
[15] = S. cerevisiae deletion strains, locus YLR262C, strain YPT6, active compounds read low
[16] = S. cerevisiae deletion strains, locus YML094W, strain GIM5, active compounds read low
[17] = S. cerevisiae deletion strains, locus YMR219W, strain ESC1, active compounds read low
[18] = S. cerevisiae deletion strains, locus YMR263W, strain SAP30, active compounds read low
[19] = S. cerevisiae deletion strains, locus YNL128W, strain TEP1, active compounds read low
[20] = S. cerevisiae deletion strains, locus YNL153C, strain GIM3, active compounds read low
[21] = S. cerevisiae deletion strains, locus YNL298W, strain CLA4 (second series), active compounds read low
[22] = S. cerevisiae deletion strains, locus YNL322C, strain KRE1, active compounds read low
[23] = S. cerevisiae deletion strains, locus YNR030W, strain Alg12, active compounds read low
[24] = S. cerevisiae deletion strains, locus YPL055C, strain LGE1, active compounds read low
[25] = S. cerevisiae deletion strains, locus YPL241C, strain CIN2, active compounds read low
[26] = S. cerevisiae deletion strains, locus YPR135W, strain CTF4, active compounds read low

Measured: normalized growth

O=C(Nc1ccc(F)cc1)c1cc(Br)ccc1O
inactive: S. cerevisiae deletion strains, locus YAR019C, strain CDC15, active compounds read low 0.91 | S. cerevisiae deletion strains, locus YBL105C, strain PKC1, active compounds read low 0.907 | S. cerevisiae deletion strains, locus YBR135W, strain CKS1, active compounds read low 0.901 | S. cerevisiae deletion strains, locus YBR136W, strain MEC1, active compounds read low 0.913 | S. cerevisiae deletion strains, locus YBR160W, strain CDC28, active compounds read low 0.899 | S. cerevisiae deletion strains, locus YDL028C, strain MPS1, active compounds read low 0.909 | [1] 0.952 | S. cerevisiae deletion strains, locus YDL108W, strain KIN28, active compounds read low 0.897 | S. cerevisiae deletion strains, locus YDL132W, strain cdc53, active compounds read low 0.94 | S. cerevisiae deletion strains, locus YDL214C, strain PRR2, active compounds read low 0.867 | S. cerevisiae deletion strains, locus YDR226W, strain ADK1, active compounds read low 0.941 | S. cerevisiae deletion strains, locus YDR477W, strain SNF1, active compounds read low 0.882 | S. cerevisiae deletion strains, locus YER123W, strain YCK3, active compounds read low 0.806 | S. cerevisiae deletion strains, locus YER133W, strain GLC7, active compounds read low 0.908 | S. cerevisiae deletion strains, locus YFL029C, strain CAK1, active compounds read low 0.894 | S. cerevisiae deletion strains, locus YFR003C, strain YPI1, active compounds read low 0.907 | S. cerevisiae deletion strains, locus YFR019W, strain FAB1, active compounds read low 0.901 | S. cerevisiae deletion strains, locus YGR040W, strain KSS1, active compounds read low 0.797 | S. cerevisiae deletion strains, locus YGR052W, strain FMP48, active compounds read low 0.901 | S. cerevisiae deletion strains, locus YGR092W, strain DBF2, active compounds read low 0.614 | S. cerevisiae deletion strains, locus YHR079C, strain IRE1, active compounds read low 0.827 | S. cerevisiae deletion strains, locus YHR082C, strain KSP1, active compounds read low 0.813 | S. cerevisiae deletion strains, locus YHR205W, strain SCH9, active compounds read low 0.615 | S. cerevisiae deletion strains, locus YIL147C, strain SLN1, active compounds read low 0.918 | S. cerevisiae deletion strains, locus YJL095W, strain BCK1, active compounds read low 0.791 | S. cerevisiae deletion strains, locus YJL128C, strain PBS2, active compounds read low 0.957 | S. cerevisiae deletion strains, locus YJL157C, strain FAR1, active compounds read low 0.83 | S. cerevisiae deletion strains, locus YJR016C, strain ILV3, active compounds read low 0.923 | S. cerevisiae deletion strains, locus YJR066W, strain TOR1 (second series), active compounds read low 0.904 | S. cerevisiae deletion strains, locus YJR066W, strain TOR1, active compounds read low 0.786 | S. cerevisiae deletion strains, locus YKL048C, strain ELM1, active compounds read low 0.891 | S. cerevisiae deletion strains, locus YKL067W, strain YNK1, active compounds read low 0.853 | S. cerevisiae deletion strains, locus YKL101W, strain HSL1, active compounds read low 0.817 | S. cerevisiae deletion strains, locus YKL193C, strain SDS22, active compounds read low 0.901 | S. cerevisiae deletion strains, locus YKL203C, strain TOR2, active compounds read low 0.873 | S. cerevisiae deletion strains, locus YLR133W, strain CKI1, active compounds read low 0.835 | S. cerevisiae deletion strains, locus YLR403W, strain SFP1, active compounds read low 0.834 | S. cerevisiae deletion strains, locus YML070W, strain DAK1, active compounds read low 0.86 | S. cerevisiae deletion strains, locus YMR001C, strain CDC5, active compounds read low 0.908 | S. cerevisiae deletion strains, locus YMR205C, strain PFK2 (second series), active compounds read low 0.832 | S. cerevisiae deletion strains, locus YNL006W, strain LST8, active compounds read low 0.923 | S. cerevisiae deletion strains, locus YNL020C, strain ARK1, active compounds read low 0.797 | S. cerevisiae deletion strains, locus YNL161W, strain CBK1, active compounds read low 0.913 | S. cerevisiae deletion strains, locus YNL183C, strain NPR1, active compounds read low 0.758 | S. cerevisiae deletion strains, locus YNL207W, strain RIO2, active compounds read low 0.907 | S. cerevisiae deletion strains, locus YNL222W, strain SSU72, active compounds read low 0.902 | S. cerevisiae deletion strains, locus YNL307C, strain MCK1 (second series), active compounds read low 0.776 | S. cerevisiae deletion strains, locus YOL078W, strain AVO1, active compounds read low 0.898 | S. cerevisiae deletion strains, locus YOL136C, strain PFK27, active compounds read low 0.837 | S. cerevisiae deletion strains, locus YOR061W, strain CKA2, active compounds read low 0.773 | S. cerevisiae deletion strains, locus YOR119C, strain RIO1, active compounds read low 0.881 | S. cerevisiae deletion strains, locus YOR231W, strain MKK1, active compounds read low 0.845 | S. cerevisiae deletion strains, locus YOR329C, strain SCD5, active compounds read low 0.912 | S. cerevisiae deletion strains, locus YPL031C, strain PHO85, active compounds read low 0.865 | S. cerevisiae deletion strains, locus YPL153C, strain RAD53, active compounds read low 0.777 | S. cerevisiae deletion strains, locus YPL204W, strain HRR25, active compounds read low 0.862 | S. cerevisiae deletion strains, locus YPL209C, strain IPL1, active compounds read low 0.909 | S. cerevisiae deletion strains, locus YPR025C, strain CCL1, active compounds read low 0.907 | S. cerevisiae deletion strains, locus YPR106W, strain ISR1, active compounds read low 0.914 | S. cerevisiae deletion strains, locus YPR111W, strain DBF20, active compounds read low 0.893 | S. cerevisiae deletion strains, strain NNK1, active compounds read low 0.927 | S. cerevisiae deletion strains, strain TSCII, active compounds read low 0.902
active: S. cerevisiae deletion strains, locus YDL017W, strain CDC7, active compounds read low 0.898 | S. cerevisiae deletion strains, locus YDR052C, strain DBF4, active compounds read low 0.905 | S. cerevisiae deletion strains, locus YDR054C, strain cdc34, active compounds read low 0.876 | S. cerevisiae deletion strains, locus YFL009W, strain cdc4, active compounds read low 0.887 | S. cerevisiae deletion strains, locus YFR028C, strain CDC14, active compounds read low 0.863 | S. cerevisiae deletion strains, locus YLR113W, strain HOG1, active compounds read low 0.804 | S. cerevisiae deletion strains, locus YMR277W, strain FCP1, active compounds read low 0.884 | S. cerevisiae deletion strains, locus YPL256C, strain CLN2, active compounds read low 0.837

Nc1c(Cl)cc(C(=O)Nc2cc(Cl)cc(Cl)c2)cc1Cl
inactive: [3] 0.957 | S. cerevisiae deletion strains, locus YCL061C, strain MRC1, active compounds read low 0.994 | [1] 1.02 | [4] 0.978 | [5] 0.934 | [6] 0.956 | [7] 0.977 | [9] 0.935 | [11] 0.97 | [13] 0.99 | [14] 0.842 | [15] 0.847 | [16] 0.872 | [17] 0.976 | [18] 0.934 | [19] 0.982 | [20] 0.984 | [22] 1 | [26] 0.894 | S. cerevisiae strains, strain wild type, active compounds read low 0.956
active: [2] 0.897 | [8] 0.496 | [10] 0.907 | [12] 0.77 | S. cerevisiae deletion strains, locus YMR307W, strain GAS1, active compounds read low 0.651 | [21] 0.825 | [23] 0.778 | [24] 0.8 | [25] 0.821

Clc1cc(Cl)cc(Br)c1
inactive: [2] 1.03 | [3] 1.02 | [1] 1.02 | [4] 1.02 | [5] 1.04 | [6] 1.03 | [7] 1.01 | [8] 1.1 | [9] 1.05 | [10] 1.01 | [11] 1 | [12] 1.09 | [13] 1.02 | [14] 1.14 | [15] 1.07 | [16] 1.04 | [17] 1.02 | [18] 1.02 | [19] 1.02 | [20] 1.01 | [21] 1.08 | [22] 1.02 | [23] 1.05 | [24] 1.03 | [25] 1.04 | [26] 1.16
